This excerpt belongs to a sample that is enriched for hits.
Tg IFNy HTS = T. gondii growth inhibition with IFN-gamma, primary screen, cell-based; hit rate 3.8% among 69,000; Toxoplasma gondii growth in IFN-gamma-treated host cells; stronger effect = lower value; activity change, negative = inhibition, % (no concentration beside the values); in the data active = activity change below about -70%, passing the limit was not always enough;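 note: host cells are HeLa cells infected with Toxoplasma gondii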
Numbers without * were called inactive; ! = not active in a repeat.

Results for O=C(NCCC1=CCCCC1)C1CC12CCN(Cc1ccc3ccccc3c1)CC2 (centres undefined) ?
Tg IFNy HTS: -25

Results for CCn1c(=O)[nH]c2cc(Cl)c(Cl)cc21 ?
Tg IFNy HTS: -84*!

How did O=C(NCCc1ccccc1)c1ccccc1Cl do in these assays?
Tg IFNy HTS: 248

How did Cc1cc(CN2CC3C[C@@H](O)CN3C[C@@H]2C)c(C)n1-c1ccc2c(c1)OCO2 (some centres undefined) do in these assays?
Tg IFNy HTS: 2

Results for CC(C)Cn1cncc1CNC(=O)c1cccc2ccnn12 ?
Tg IFNy HTS: 2

Results for COc1ccc(Cl)cc1NC(=O)c1nc(Nc2ccccc2)c2ccccc2n1 ?
Tg IFNy HTS: 84

What do the screens show for `CCc1nnc(CNC(=O)c2ccccc2C2CCNC2)s1` (centres undefined)?
Tg IFNy HTS: 3

What do the screens show for `COCCCNC(=O)Cn1nnc(-c2ccc(NC(=O)c3cccnc3)cc2)n1`?
Tg IFNy HTS: -6

How did COc1ccccc1-c1nc(Cc2noc(-c3ccccc3F)n2)c(C)o1 do in these assays?
Tg IFNy HTS: -79*

Results for Cc1ccc(-c2nc3c(s2)CN(S(=O)(=O)c2ccc(Cl)cc2)CC3)cc1 ?
Tg IFNy HTS: 23

Results for C=CCN(Cc1ccc(SC)cc1)C(=O)C1CCOC1 (centres undefined) ?
Tg IFNy HTS: -12

Results for C[C@@H]1CN([C@@H](C)CO)C(=O)Cc2cc(N(C)C)ccc2O[C@H]1CN(C)Cc1ccc(-c2ccccc2)cc1 ?
Tg IFNy HTS: 69

Results for Cc1nccn1CC1CCN(c2ncnc3c2CCNC3)CC1 ?
Tg IFNy HTS: 4

What do the screens show for `Clc1ccc(-c2nc(NCc3ccc4c(c3)OCO4)ncc2-c2ncc[nH]2)cc1`?
Tg IFNy HTS: -106*

Results for Cc1ccc(CS(=O)(=O)N2CCc3c(CN4CCCC4)nn(C(C)C)c3C2)cc1 ?
Tg IFNy HTS: 10

How did c1csc(-c2cnc(N3CCCC3)nc2-c2nccs2)c1 do in these assays?
Tg IFNy HTS: -8

Results for Cc1ccc(CN2CCC3(CC2)COCCN(c2ncccn2)C3)s1 ?
Tg IFNy HTS: -2

How did COc1ccc(Cl)cc1C(=O)NCCc1csc(-c2cccc(F)c2)n1 do in these assays?
Tg IFNy HTS: -90*

What do the screens show for `Cc1ccccc1C(=O)NCCc1csc(-c2ccc(Cl)cc2)n1`?
Tg IFNy HTS: -32

Results for O=C(Cn1c(=O)ccc2cc(S(=O)(=O)N3CCCC3)ccc21)N1CCN(c2ccccc2F)CC1 ?
Tg IFNy HTS: 69

What do the screens show for `Cc1nnsc1CN(C)Cc1cc(F)ccc1-n1cccn1`?
Tg IFNy HTS: 1

What do the screens show for `O=C(N1Cc2cnn(CCO)c2C1)C1(c2ccccc2)CC1`?
Tg IFNy HTS: 3

What do the screens show for `Cc1cc(C(F)(F)F)cc(-c2cccc(O)c2)n1`?
Tg IFNy HTS: -37

How did CC(=O)[C@@]1(O)CCC2C3CCC4=CC(=O)CC[C@]4(C)C3CC[C@@]21C (some centres undefined) do in these assays?
Tg IFNy HTS: -11

How did CCc1ccc(C(=O)Nc2ccc(-c3nc(Cn4cc(C)cn4)c(C)o3)cc2)cc1 do in these assays?
Tg IFNy HTS: 27

How did Cc1nn(-c2ccccc2)nc1C(=O)Nc1nc(-c2ccc(F)c(F)c2)cs1 do in these assays?
Tg IFNy HTS: 16

How did COc1cc(NC(=O)c2c(O)c3cccnc3n(-c3ccc(F)cc3)c2=O)cc(OC)c1 do in these assays?
Tg IFNy HTS: 97

What do the screens show for `CC(C)Cc1cc(CNC(=O)c2cc3n(n2)CCCN(C)C3)no1`?
Tg IFNy HTS: -6

What do the screens show for `CCCS(=O)(=O)NC1CCc2c(ccc(=O)n2CC2CC2)C1` (centres undefined)?
Tg IFNy HTS: -16

Results for Cc1ccc(S(=O)(=O)Nc2ccc3c(c2)C(=O)N([C@@H](C)CO)C[C@H](C)[C@@H](CN(C)S(=O)(=O)c2cccs2)OCCCC[C@@H](C)O3)cc1 ?
Tg IFNy HTS: -90*

Results for Cc1cccc(CN2CCCC3(CCN(c4cncnc4)C3=O)C2)n1 (centres undefined) ?
Tg IFNy HTS: -3

What do the screens show for `c1csc(-c2nnc3n2C2(CCCC2)Cc2ccccc2-3)c1`?
Tg IFNy HTS: -97*

What do the screens show for `O=C(NCCc1csc(-c2ccc(F)cc2)n1)C(=O)Nc1ccccc1`?
Tg IFNy HTS: -43

What do the screens show for `C[C@@H]1O[C@@H](Oc2c(-c3cc(O)c(O)c(O)c3)oc3cc(O)cc(O)c3c2=O)[C@@H](O)[C@H](O)[C@H]1O`?
Tg IFNy HTS: -8

How did Cc1cc(C)cc(C(=O)Nc2ccc(-c3nc(Cn4nc(C)cc4C)c(C)o3)cc2)c1 do in these assays?
Tg IFNy HTS: -97*

What do the screens show for `Cc1ccccc1-c1nc(CN2CCN3CCNC(=O)C3C2)c(C)o1` (centres undefined)?
Tg IFNy HTS: -5

How did COCCN1C(=O)CCc2cc(NS(=O)(=O)c3ccc4c(c3)OCCO4)ccc21 do in these assays?
Tg IFNy HTS: 88

What do the screens show for `CCOC(=O)N1CCC2(CC1)OC(=O)C(C)=C2C(=O)NCCCc1ccccc1`?
Tg IFNy HTS: -23

What do the screens show for `CSc1cccc(NC(=O)Cn2c(=O)ccc3cc(S(=O)(=O)N4CCC(C)CC4)ccc32)c1`?
Tg IFNy HTS: -65

Results for Cc1cccc(-c2nc(C)c(CCNS(=O)(=O)c3ccc(I)cc3)s2)c1 ?
Tg IFNy HTS: inactive

How did Cc1c(C)n(C(=O)Cn2nnc3ccccc3c2=O)c2ccccc12 do in these assays?
Tg IFNy HTS: -7

What do the screens show for `Cc1ccc(NC(=O)c2snc3c(=O)[nH]cnc23)cc1`?
Tg IFNy HTS: -111*

How did CC(C)C[C@@H](C(=O)N[C@H](C(=O)OC1CCCC1)c1ccccc1)[C@H](O)C(=O)NO do in these assays?
Tg IFNy HTS: -85*

What do the screens show for `CCNC(=O)C1(Cc2ccccc2-c2ccsc2)CN(C(=O)C(C)C)CCO1` (centres undefined)?
Tg IFNy HTS: -21

Results for O=C(O)c1c2c(nc3ccccc13)CSc1ccc(Cl)cc1-2 ?
Tg IFNy HTS: 23

Results for COc1ccc(-c2ccc(C(=O)N(Cc3nccn3C)C3CC3)o2)cc1 ?
Tg IFNy HTS: 12

How did Cc1ccccc1-n1nnc(C(=O)NC(C)Cc2c(C)nn(C)c2C)c1C (centres undefined) do in these assays?
Tg IFNy HTS: -42

Results for CCCc1cc(=O)oc2cc(OS(=O)(=O)c3ccc(Cl)cc3)ccc12 ?
Tg IFNy HTS: -55

What do the screens show for `CCC(CC)C(=O)N1CCC2(C1)CN(c1ccccc1)C(=O)CN2C` (centres undefined)?
Tg IFNy HTS: 12

What do the screens show for `Cc1ccc(S(=O)(=O)N2CCC[C@@H]2C(=O)NCCc2csc(-c3ccccc3)n2)c(C)c1`?
Tg IFNy HTS: -14

What do the screens show for `COc1ccc(-c2ccc(-n3cnnc3)nc2C)cn1`?
Tg IFNy HTS: -88*

What do the screens show for `CCOC(=O)C1CCN(C(=O)C2=C(C)C(=O)OC23CCN(C(C)=O)CC3)CC1`?
Tg IFNy HTS: -21

What do the screens show for `COCC(=O)N1CCC2C1CCC(=O)N2CCN1CCCC1` (centres undefined)?
Tg IFNy HTS: -4

Results for CCN(C)c1ncnc2c1CCN(C(=O)c1ccc3[nH]ccc3c1)CC2 ?
Tg IFNy HTS: -48

Results for COc1ccc(-c2nc3c(s2)CN(S(=O)(=O)c2ccc(OC)cc2)CC3)cc1 ?
Tg IFNy HTS: -4

Results for O=C(c1cccs1)n1ccc(-c2ccc3c(c2)CCO3)n1 ?
Tg IFNy HTS: -47

What do the screens show for `CN1C(=O)c2cc(NC(=O)Cc3cccs3)ccc2OC[C@H]2O[C@@H](CC(=O)NCC3CCCCC3)CC[C@@H]21`?
Tg IFNy HTS: -23
